Compounds with a hit are over-represented: about 3.2% of the library has one in this group of screens.
VDR inhibitor: inhibitors of human vitamin D receptor | 0.93% of 400,000 active | P11473 | VDR-SRC2-3 peptide fluorescence polarization, 2 h | Potency, µM, without a hit: max response, negative = inhibition, usual class: inhibitors; also: potency is read from the fitted curve at half-maximal effect
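Two reagent solutions held at 4 deg C in the dark were dispensed, compounds pinned at 23 nl, and the mixture incubated 2 h at room temperature. Read-out: fluorescence polarization of VDR–SRC2-3 peptide binding.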
GALK inh: inhibitors of human galactokinase | 0.007% of 270,000 active | AID 1868 | Purified GALK, Kinase-Glo residual ATP luminescence | Potency, µM (highest dose often 57.5 µM), inactives show at the top dose activity change, negative = inhibition, hits mostly inhibitors | P51570; also: potency is read from the fitted curve at half-maximal effect
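The enzyme phosphorylates galactose (100 uM) using ATP (35 uM); inhibition is detected as higher residual ATP, quantified by bioluminescence after 1 h reaction at room temperature, pH 8.0.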
Coupling enz: counter-screen for Giardia aldolase inhibitors: coupling enzyme system; 0.67% of 290,000 active; activity change, negative = inhibition, % at 58.2 µM, hits read low; coupling enzyme system counterscreen, AmpLite Red fluorescence; in the data active = activity change below about -30%
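Compounds tested against the coupling enzymes alone at 57.5 uM final; readout was AmpLite Red fluorescence (525/598 nm) after 20 min at RT.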
USP2a inh: inhibitors of human ubiquitin-specific protease USP2a. Potency, µM (top dose mostly 38.3 µM), for inactives: at the highest dose activity change, negative = inhibition, hits mostly inhibitors. 0.01% of 330,000 active. AID 463254. O75604. USP2 core, Ub-CHOP2 coupled fluorogenic reporter, 485/531;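 also: potency is read from the fitted curve at half-maximal effect; plate controls were DMSO wells for no effect and full inhibition by NEM control for full effect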
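Cell-free coupled assay: 10nM USP2 core preincubated 30min RT with compound in Tris-HCl pH 8.0/CaCl2/CHAPS buffer, then 25nM Ub-CHOP2 and 25nM reporter substrate; fluorescence (Ex 485/Em 531) read after 60min RT, normalized to NEM inhibition, concentration-response curves fitted.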
USP1-UAF1 inh: inhibitors of human USP1/UAF1 deubiquitinase | recombinant USP1/UAF1, Ub-Rhodamine cleavage fluorescence | 0.23% of 390,000 active | AID 743255 | Potency, µM (top dose mostly 57.1 µM), for the others: top-dose activity change, negative = inhibition, most hits filed as inhibitors | O94782; also: potency is read from the fitted curve at half-maximal effect; nearly all actives have a fitted effect of over 60% in size
Target sequence (O94782 whole entry, looked up): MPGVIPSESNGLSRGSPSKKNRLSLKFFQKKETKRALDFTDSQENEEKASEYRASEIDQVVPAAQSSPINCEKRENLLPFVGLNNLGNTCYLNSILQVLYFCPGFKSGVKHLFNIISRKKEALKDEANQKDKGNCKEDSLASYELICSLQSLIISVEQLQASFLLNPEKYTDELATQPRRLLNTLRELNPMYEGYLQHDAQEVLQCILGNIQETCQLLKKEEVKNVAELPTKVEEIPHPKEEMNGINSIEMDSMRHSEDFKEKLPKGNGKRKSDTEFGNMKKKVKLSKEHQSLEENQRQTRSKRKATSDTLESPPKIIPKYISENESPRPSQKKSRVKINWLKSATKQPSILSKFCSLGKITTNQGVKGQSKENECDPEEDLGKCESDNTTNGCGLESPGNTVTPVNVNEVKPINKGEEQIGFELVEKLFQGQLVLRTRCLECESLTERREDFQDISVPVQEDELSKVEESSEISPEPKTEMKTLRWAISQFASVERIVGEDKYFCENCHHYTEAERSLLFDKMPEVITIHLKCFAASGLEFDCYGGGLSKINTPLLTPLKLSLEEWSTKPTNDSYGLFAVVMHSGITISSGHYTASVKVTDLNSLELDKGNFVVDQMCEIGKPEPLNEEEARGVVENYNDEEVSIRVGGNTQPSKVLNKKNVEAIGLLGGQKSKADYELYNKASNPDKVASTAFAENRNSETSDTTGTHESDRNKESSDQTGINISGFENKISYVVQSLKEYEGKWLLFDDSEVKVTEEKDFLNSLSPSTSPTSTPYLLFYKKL
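1 nM enzyme complex + cpd, 15 min RT; start with Ub-Rho 150nM final; kinetic fluorescence ex 480/em 540, 6 reads q60 s. Buffer 50mM HEPES pH 7.8, 0.5mM EDTA, 0.1 mg/ml BSA, 1mM TCEP, 0.01% Tween-20.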
PLK1 PBD block: inhibitors of human PLK1 polo-box domain binding. P53350. Plk1 PBD binding of FITC phosphopeptide, fluorescence polarization. Potency, µM, for inactives: max response, negative = inhibition, usual class: inhibitors. 2.8% of 360,000 active. AID 720504; also: potency is read from the fitted curve at half-maximal effect; series mostly up to about 57 µM; nearly all actives have a fitted effect of over 65% in size
Numbers without * were called inactive. Unless noted, calls follow the shape of the dose curve; as a rule, active = well fitted curve in the direction sought with a large enough effect; inconclusive = small, poorly fitted or top-dose-only effect, or another doubt; inactive = no such curve, though single readings can be large; an effect the other way counts as inactive or inconclusive. Unless noted, % is scaled to controls: 0 for no effect and ±100 for the full control effect.

How did COC(=O)c1sc(NC(=O)c2cccc([N+](=O)[O-])c2)c(C(N)=O)c1C do in these assays?
VDR inhibitor: -26%; GALK inh: 2%; Coupling enz: 5; USP2a inh: 6%; USP1-UAF1 inh: -20%; PLK1 PBD block: 27µM*

How did Cc1ccc(C)c(NC(=O)Cn2cc(S(=O)(=O)NC(C)C)c(S(=O)(=O)NC(C)C)c2)c1 do in these assays?
VDR inhibitor: 15%; USP1-UAF1 inh: -4%

Results for COc1cc(-c2[nH]nc3c2C(c2ccco2)C(C#N)=C(N)O3)cc(OC)c1OC (stereo unspecified) ?
VDR inhibitor: -3%; GALK inh: -1%; Coupling enz: 0; USP2a inh: 3%; USP1-UAF1 inh: -11%; PLK1 PBD block: 30µM*

Results for CCS(=O)(=O)c1ncc(Cl)c(C(=O)NCc2ccccc2)n1 ?
VDR inhibitor: -7%; USP1-UAF1 inh: -19%

What do the screens show for `Cn1c(NNC(=O)c2ccccc2F)cc(=O)n(C)c1=O`?
VDR inhibitor: -15%; GALK inh: -2%; Coupling enz: -30*; USP2a inh: 1%; USP1-UAF1 inh: -22%; PLK1 PBD block: 0%

Results for S=c1[nH]ccn1-c1cccc(Cl)c1Cl ?
VDR inhibitor: -8%; GALK inh: 2%; Coupling enz: 2; USP2a inh: -1%; USP1-UAF1 inh: -19%; PLK1 PBD block: -12%

How did CCCN(C(=O)COC(=O)CSc1ccc([N+](=O)[O-])cc1)C1CCS(=O)(=O)C1 (stereo unspecified) do in these assays?
VDR inhibitor: 89µM*; USP2a inh: 1%; USP1-UAF1 inh: -10%; PLK1 PBD block: 11µM*

How did CCOC(=O)c1ccc(-c2cccc(-c3cc(=O)oc4cc(OC)cc(OC)c34)c2)cc1 do in these assays?
VDR inhibitor: -11%; Coupling enz: -3; USP2a inh: 1%; USP1-UAF1 inh: -27%; PLK1 PBD block: -6%

How did CCCC1NC(C(=O)O)Cc2c1[nH]c1ccccc21 (stereo unspecified) do in these assays?
VDR inhibitor: inconclusive; GALK inh: 5%; Coupling enz: 6; USP2a inh: 4%; USP1-UAF1 inh: -23%; PLK1 PBD block: 19µM*

How did Cc1ccc(C(=O)NNC(=O)CSc2nc(N)cc(N)n2)cc1 do in these assays?
VDR inhibitor: 0%; GALK inh: 2%; Coupling enz: -2; USP2a inh: 5%; USP1-UAF1 inh: -19%; PLK1 PBD block: 27µM*

How did Cc1ccc(NC2=C/C(=N/S(=O)(=O)c3cccs3)c3ccccc3C2=O)cc1 do in these assays?
VDR inhibitor: -2%; GALK inh: 2%; Coupling enz: -42*; USP2a inh: 2%; USP1-UAF1 inh: inconclusive; PLK1 PBD block: -6%

How did C=C(C)C(=O)c1ccc2c(c1)OCO2 do in these assays?
VDR inhibitor: -1%; Coupling enz: 5

How did O=C(CCC(=O)Nc1ccc(F)cc1)N/N=C/c1cccc(Br)c1 do in these assays?
VDR inhibitor: 18%; GALK inh: -1%; Coupling enz: -31*; USP2a inh: 5%; USP1-UAF1 inh: -12%; PLK1 PBD block: 3%

Results for O=C(O)c1ccc(Cn2cnc3sc4c(c3c2=O)CCCC4)cc1 ?
VDR inhibitor: 12%; GALK inh: -2%; Coupling enz: 12; USP2a inh: -1%; USP1-UAF1 inh: -23%; PLK1 PBD block: -9%

What do the screens show for `On1c2c(c3c4nonc4ccc31)CCCC2`?
GALK inh: 2%; Coupling enz: -60*; USP2a inh: -4%

Results for Cc1ccc(C)c(NC(=O)CN(C)C(C)C(=O)N2CCCC2)c1 (stereo unspecified) ?
VDR inhibitor: 1%; USP2a inh: 3%; USP1-UAF1 inh: 4%; PLK1 PBD block: -12%

Results for O=C(O)Cn1ncc2c1-c1ccoc1CC2 ?
VDR inhibitor: -20%; GALK inh: 1%; Coupling enz: -38*; USP2a inh: 4%; USP1-UAF1 inh: -19%; PLK1 PBD block: -13%

What do the screens show for `Cc1nnc(N/N=C\c2ccc(-c3ccccc3[N+](=O)[O-])o2)n1N`?
VDR inhibitor: -16%; GALK inh: 1%; Coupling enz: -65*; USP2a inh: -10%; USP1-UAF1 inh: inconclusive; PLK1 PBD block: -17%

Results for CSC(=S)N/N=C/c1ccc(N(C)C)cc1 ?
VDR inhibitor: 6%; GALK inh: 9%; Coupling enz: -2; USP2a inh: 3%; USP1-UAF1 inh: -19%; PLK1 PBD block: -4%

Results for CCOc1ccc(Cl)cc1/C=N/NC(=O)c1ccccc1 ?
VDR inhibitor: 1%; GALK inh: 2%; Coupling enz: 0; USP2a inh: 5%; USP1-UAF1 inh: -10%; PLK1 PBD block: -6%

What do the screens show for `COc1ccc(C(=O)Nc2nnc(C(F)(F)F)s2)cc1`?
VDR inhibitor: -24%; GALK inh: 3%; Coupling enz: -30; USP2a inh: 4%; USP1-UAF1 inh: -10%; PLK1 PBD block: 27µM*

Results for O=C(COc1ncnc2ccccc12)N1CCN(S(=O)(=O)c2ccccc2)CC1 ?
VDR inhibitor: -20%; GALK inh: 0%; Coupling enz: 4; USP2a inh: 3%; USP1-UAF1 inh: -4%; PLK1 PBD block: -5%

How did O=C1C(=O)c2ccccc2C([O-])=C1[n+]1ccccc1 do in these assays?
VDR inhibitor: -15%; GALK inh: -1%; Coupling enz: -11; USP2a inh: 0%; USP1-UAF1 inh: inconclusive; PLK1 PBD block: 1%

What do the screens show for `S=c1[nH]nc(-c2ccncc2)n1/N=C/C=C/c1ccccc1`?
VDR inhibitor: -7%; GALK inh: -3%; Coupling enz: 3; USP2a inh: -1%; USP1-UAF1 inh: -2%; PLK1 PBD block: -26%

What do the screens show for `COc1cccc(-c2nc(-c3ccccc3)c(-c3ccccc3)[nH]2)c1OCC(=O)O`?
VDR inhibitor: -25%; GALK inh: -7%; Coupling enz: -3; USP2a inh: 1%; USP1-UAF1 inh: -27%; PLK1 PBD block: inconclusive

What do the screens show for `O=C1c2ccccc2-c2nnc(-c3ccccc3)cc21`?
VDR inhibitor: 3%; GALK inh: 11%; Coupling enz: -8; USP2a inh: 3%; USP1-UAF1 inh: -19%; PLK1 PBD block: -9%

Results for Oc1c(C(c2ccccc2Cl)N2CCCC2)ccc2cccnc12 (stereo unspecified) ?
VDR inhibitor: inconclusive; GALK inh: 7%; Coupling enz: -6; USP2a inh: 0%; USP1-UAF1 inh: -9%; PLK1 PBD block: 7.5µM*
